What follows are compounds tested against G protein-coupled receptor kinase 5 (Homo sapiens) (UniProt P34947). Conditions: at 1 µM.
Sequence of G protein-coupled receptor kinase 5 (Homo sapiens) (P34947 whole entry, looked up): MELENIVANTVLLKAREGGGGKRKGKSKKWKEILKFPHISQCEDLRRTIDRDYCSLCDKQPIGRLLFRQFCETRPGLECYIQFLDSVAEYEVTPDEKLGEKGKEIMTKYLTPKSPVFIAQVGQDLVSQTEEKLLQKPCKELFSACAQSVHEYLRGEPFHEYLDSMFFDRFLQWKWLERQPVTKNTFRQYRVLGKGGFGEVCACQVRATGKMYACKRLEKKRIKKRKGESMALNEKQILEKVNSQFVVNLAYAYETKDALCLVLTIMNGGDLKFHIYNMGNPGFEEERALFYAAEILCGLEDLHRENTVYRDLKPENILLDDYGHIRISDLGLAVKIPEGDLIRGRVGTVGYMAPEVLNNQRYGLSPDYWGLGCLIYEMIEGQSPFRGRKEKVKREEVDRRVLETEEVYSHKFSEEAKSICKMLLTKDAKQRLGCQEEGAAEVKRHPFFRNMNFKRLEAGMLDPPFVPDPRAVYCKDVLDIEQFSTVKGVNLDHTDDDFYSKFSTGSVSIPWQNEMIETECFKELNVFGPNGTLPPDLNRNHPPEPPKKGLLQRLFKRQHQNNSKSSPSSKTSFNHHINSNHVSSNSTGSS

Row | SMILES | residual activity [%]
1 | COc1ccc(C(=O)Nc2sc3c(c2C(N)=O)CCCC3)cc1OC | 91
2 | CCOc1cc2ncnc(Nc3cccc(Br)c3)c2cc1OCC | 97
3 | O=C1Nc2ccc(Br)cc2/C1=C\c1cc2c([nH]1)CCCC2 | 104
4 | Cc1cncc2cccc(S(=O)(=O)N3CCCN(C(=O)CN)C[C@H]3C)c12 | 98
5 | CO[C@@H]1[C@H](N(C)C(=O)c2ccccc2)C[C@H]2O[C@]1(C)n1c3ccccc3c3c4c(c5c6ccccc6n2c5c31)C(=O)NC4 | 82
6 | O=C1NC(=O)/C(=C/c2ccc3c(c2)OC(F)(F)O3)S1 | 92
7 | CCCC(=O)Oc1ccc2[nH]c(C(=O)c3cc4ccccc4[nH]3)cc2c1 | 104
8 | O=C(CCCc1ccc(-c2ccccc2F)cc1)Nc1ccc(O)cc1 | 101
9 | Oc1ccc(Nc2nc(-c3ccc(Cl)cc3)cs2)cc1 | 102
10 | COc1ccc(OC)c2c(=S)c3ccccc3[nH]c12 | 94
11 | Cn1sc(=O)n(Cc2ccccc2)c1=O | 88
12 | O=C1NC(=O)c2c1c1c3ccccc3[nH]c1c1[nH]c3cc(Br)ccc3c21 | 102
13 | CC(=O)c1ccc(N2CCOCC2)cc1O | 105
14 | COc1cc2ncnc(Nc3ccc(O)c(Br)c3)c2cc1OC | 89
15 | Nc1n[nH]c2nnc(-c3c(-c4ccccc4)nn4ccccc34)cc12 | 93
16 | CNc1cc2c(Nc3cccc(Br)c3)ncnc2cn1 | 109

Row | SMILES | residual activity [%]
17 | O=C(Nc1cccc(Nc2nccc(Nc3cccc(C(F)(F)F)c3)n2)c1)C1CC1 | 94
18 | CC(C)c1nn(-c2c(Cl)cccc2Cl)c2nc(Cc3ccc(OCCO)cc3)[nH]c(=O)c12 | 101
19 | Cc1nc2cc3nc(-c4cccs4)cnc3cc2n1C | 113
20 | O=C(O)c1ccc2c3c1cccc3c(=O)n1c3ccccc3nc21 | 95
21 | Cc1cccc(-c2[nH]c(C(C)(C)C)nc2-c2ccc3c(c2)OCO3)n1 | 105
22 | NCCNc1ncc(C(N)=O)c(Nc2cccc(C(F)(F)F)c2)n1 | 105
23 | N#C/C(=C(\N)Sc1ccc(N)cc1)c1ccccc1C(F)(F)F | 97
24 | Oc1ccc(-c2nc(-c3ccc(F)cc3)c(-c3ccncc3)[nH]2)cc1 | 109
25 | CN(C)CCCn1cc(C2=C(c3c[nH]c4ccccc34)C(=O)NC2=O)c2ccccc21 | 61
26 | Cc1cc2ncc(-c3ccccc3)nc2cc1C | 106
27 | CC(C)n1cnc2/c(=N/c3cccc(Cl)c3)nc(NCCO)[nH]c21 | 92
28 | O=C1NC(=O)/C(=C\c2ccc3nccnc3c2)S1 | 103
29 | Cn1cnc2cc3c(Nc4cccc(Br)c4)ncnc3cc21 | 109
30 | Ic1cccc(CSc2nnc(-c3ccncc3)o2)c1 | 89
31 | O=C(NC(NC(=S)Nc1ccc(F)c([N+](=O)[O-])c1)C(Cl)(Cl)Cl)C(c1ccccc1)c1ccccc1 (centres undefined) | 90
32 | Oc1c2ccccc2c2c3c(cccc13)N=N2 | 84

These compounds were tested against G protein-coupled receptor kinase 6 (Homo sapiens) (UniProt P43250). Conditions: at 1 µM.
Sequence of G protein-coupled receptor kinase 6 (Homo sapiens) (P43250 whole entry, looked up): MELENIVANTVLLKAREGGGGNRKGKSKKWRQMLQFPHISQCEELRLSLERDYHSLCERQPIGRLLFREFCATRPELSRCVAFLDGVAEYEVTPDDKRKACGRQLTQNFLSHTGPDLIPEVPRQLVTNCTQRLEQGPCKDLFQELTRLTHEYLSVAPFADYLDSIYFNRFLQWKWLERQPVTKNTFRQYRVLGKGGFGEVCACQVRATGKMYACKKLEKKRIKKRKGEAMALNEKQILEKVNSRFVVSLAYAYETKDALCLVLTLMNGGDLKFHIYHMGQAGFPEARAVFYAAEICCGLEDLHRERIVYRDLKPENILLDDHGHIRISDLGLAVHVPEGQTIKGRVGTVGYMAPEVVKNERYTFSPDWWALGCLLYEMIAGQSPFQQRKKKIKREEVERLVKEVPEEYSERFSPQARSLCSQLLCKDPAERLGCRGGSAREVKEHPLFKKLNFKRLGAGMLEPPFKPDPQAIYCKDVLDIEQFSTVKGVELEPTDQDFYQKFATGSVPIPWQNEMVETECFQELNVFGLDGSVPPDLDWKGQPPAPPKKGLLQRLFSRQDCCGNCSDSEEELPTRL

Row | SMILES | residual activity [%]
33 | COc1ccc(C(=O)Nc2sc3c(c2C(N)=O)CCCC3)cc1OC | 90
34 | CCOc1cc2ncnc(Nc3cccc(Br)c3)c2cc1OCC | 100
35 | O=C1Nc2ccc(Br)cc2/C1=C\c1cc2c([nH]1)CCCC2 | 102
36 | Cc1cncc2cccc(S(=O)(=O)N3CCCN(C(=O)CN)C[C@H]3C)c12 | 84
37 | CO[C@@H]1[C@H](N(C)C(=O)c2ccccc2)C[C@H]2O[C@]1(C)n1c3ccccc3c3c4c(c5c6ccccc6n2c5c31)C(=O)NC4 | 79
38 | O=C1NC(=O)/C(=C/c2ccc3c(c2)OC(F)(F)O3)S1 | 93
39 | CCCC(=O)Oc1ccc2[nH]c(C(=O)c3cc4ccccc4[nH]3)cc2c1 | 93
40 | O=C(CCCc1ccc(-c2ccccc2F)cc1)Nc1ccc(O)cc1 | 101
41 | Oc1ccc(Nc2nc(-c3ccc(Cl)cc3)cs2)cc1 | 103
42 | COc1ccc(OC)c2c(=S)c3ccccc3[nH]c12 | 98
43 | Cn1sc(=O)n(Cc2ccccc2)c1=O | 88
44 | O=C1NC(=O)c2c1c1c3ccccc3[nH]c1c1[nH]c3cc(Br)ccc3c21 | 102
45 | CC(=O)c1ccc(N2CCOCC2)cc1O | 95
46 | COc1cc2ncnc(Nc3ccc(O)c(Br)c3)c2cc1OC | 85
47 | Nc1n[nH]c2nnc(-c3c(-c4ccccc4)nn4ccccc34)cc12 | 87
48 | CNc1cc2c(Nc3cccc(Br)c3)ncnc2cn1 | 95

Row | SMILES | residual activity [%]
49 | O=C(Nc1cccc(Nc2nccc(Nc3cccc(C(F)(F)F)c3)n2)c1)C1CC1 | 99
50 | CC(C)c1nn(-c2c(Cl)cccc2Cl)c2nc(Cc3ccc(OCCO)cc3)[nH]c(=O)c12 | 96
51 | Cc1nc2cc3nc(-c4cccs4)cnc3cc2n1C | 103
52 | O=C(O)c1ccc2c3c1cccc3c(=O)n1c3ccccc3nc21 | 100
53 | Cc1cccc(-c2[nH]c(C(C)(C)C)nc2-c2ccc3c(c2)OCO3)n1 | 103
54 | NCCNc1ncc(C(N)=O)c(Nc2cccc(C(F)(F)F)c2)n1 | 100
55 | N#C/C(=C(\N)Sc1ccc(N)cc1)c1ccccc1C(F)(F)F | 86
56 | Oc1ccc(-c2nc(-c3ccc(F)cc3)c(-c3ccncc3)[nH]2)cc1 | 109
57 | CN(C)CCCn1cc(C2=C(c3c[nH]c4ccccc34)C(=O)NC2=O)c2ccccc21 | 87
58 | Cc1cc2ncc(-c3ccccc3)nc2cc1C | 95
59 | CC(C)n1cnc2/c(=N/c3cccc(Cl)c3)nc(NCCO)[nH]c21 | 90
60 | O=C1NC(=O)/C(=C\c2ccc3nccnc3c2)S1 | 90
61 | Cn1cnc2cc3c(Nc4cccc(Br)c4)ncnc3cc21 | 97
62 | Ic1cccc(CSc2nnc(-c3ccncc3)o2)c1 | 89
63 | O=C(NC(NC(=S)Nc1ccc(F)c([N+](=O)[O-])c1)C(Cl)(Cl)Cl)C(c1ccccc1)c1ccccc1 (centres undefined) | 100
64 | Oc1c2ccccc2c2c3c(cccc13)N=N2 | 87

— ChEMBL document CHEMBL2218924, “A broad activity screen in support of a chemogenomic map for kinase signalling research and drug discovery” (Biochem J, 2013)
